Measurements as given in PubChem BioAssay (NCI).
About 79,000 compounds went through this panel and 15% of them were active in at least one assay; those are over-represented in the sample as a whole. Active and inactive are the calls of the source. Cut-off read from the data, not from the text of the source: active = growth inhibition above about 70%; inactive = the rest.

Experiments:
[1] = NCI Yeast Anticancer Drug Screen. Data for the wt1 strain (AID 149);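 note: 0% = growth of vehicle-treated wt1 cultures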; conditions: S. cerevisiae wt1 strain (SPY 50644) growth inhibition, active compounds read high
Method in brief: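 wt1 yeast, compound-treated; % growth inhibition vs vehicle control.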

[2] = NCI Yeast Anticancer Drug Screen. Data for the rad50EPP+ strain (AID 151);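 note: 0% = growth of vehicle-treated control cultures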; conditions: S. cerevisiae rad50 mutant strain, active compounds read high
Method in brief: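 Genetically defined yeast (rad50EPP+, DNA damage repair alteration) is grown with compound, and inhibition of growth is expressed relative to vehicle-treated controls.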

[3] = NCI Yeast Anticancer Drug Screen. Data for the mgt1 strain (AID 153); conditions: S. cerevisiae mgt1 mutant growth inhibition, active compounds read high
Method in brief: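 In the mgt1 strain, test compounds were added and growth inhibition was determined relative to vehicle-treated controls.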

[4] = NCI Yeast Anticancer Drug Screen. Data for the rad50 strain (AID 155);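 note: 0% = growth of vehicle-only cultures of the same strain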; conditions: S. cerevisiae rad50 strain growth inhibition, active compounds read high
Method in brief: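 Genetically altered yeast (DNA repair pathway); compound treatment; growth inhibition vs vehicle ctrl.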

[5] = NCI Yeast Anticancer Drug Screen. Data for the mec2-1 strain (AID 157); conditions: S. cerevisiae mec2-1 strain, active compounds read high
Method in brief: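 Each compound was tested on mec2-1 yeast, a strain altered in DNA damage repair or cell cycle control. Growth inhibition is reported relative to vehicle.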

[6] = NCI Yeast Anticancer Drug Screen. Data for the rad14 strain (AID 159);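 note: 0% = growth of vehicle-treated control cultures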; conditions: S. cerevisiae rad14 strain growth inhibition, active compounds read high
Method in brief: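 Test compounds were applied to a repair-deficient yeast strain. Its growth was then compared with that of cultures given vehicle alone, and inhibition was expressed relative to those controls.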

[7] = NCI Yeast Anticancer Drug Screen. Data for the sgs1 mgt1 strain (AID 161);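 note: 0% = growth of cultures given vehicle only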; conditions: S. cerevisiae sgs1 mgt1 strain, active compounds read high
Method in brief: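 Inhibition of yeast growth, normalised to vehicle-treated controls, is reported for a strain bearing genetic alterations in DNA damage repair.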

[8] = NCI Yeast Anticancer Drug Screen. Data for the CLN2oe strain (AID 163);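 note: 0% = growth of vehicle-only control cultures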; conditions: S. cerevisiae CLN2oe strain, active compounds read high
Method in brief: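 First, the altered yeast strain was treated with each compound; second, its growth was measured; finally, inhibition was derived by comparison with vehicle controls.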

[9] = NCI Yeast Anticancer Drug Screen. Data for the cln2 rad14 strain (AID 165);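 note: 0% = growth equal to vehicle treated cultures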; conditions: S. cerevisiae cln2 rad14 strain, active compounds read high
Method in brief: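 Test compounds were added to cln2 rad14 yeast cultures; inhibition of growth was then determined by comparison with vehicle treatment.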

[10] = NCI Yeast Anticancer Drug Screen. Data for the bub3 strain (AID 167); conditions: S. cerevisiae bub3 mutant strain, active compounds read high
Method in brief: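 Yeast carrying a defined mutation is treated with each compound, and growth is compared with that of vehicle-exposed cells to give inhibition.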

[11] = NCI Yeast Anticancer Drug Screen. Data for the mlh1 strain (AID 171);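 note: 0% = growth of vehicle-treated control cultures of the same strain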; conditions: S. cerevisiae mlh1 strain growth inhibition, active compounds read high
Method in brief: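 Inhibition values reflect reduced yeast growth in the presence of compound, referenced to vehicle controls, using a strain chosen for its alteration in DNA repair or cell cycle control.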

[12] = NCI Yeast Anticancer Drug Screen. Data for the sgs1 strain (AID 173);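 note: 0% = growth of vehicle-only control cultures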; conditions: S. cerevisiae sgs1 mutant, active compounds read high
Method in brief: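 Vehicle-treated cultures served as reference for growth inhibition of a yeast strain altered in DNA damage repair or cell cycle control after compound exposure.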

[13] = NCI Yeast Anticancer Drug Screen. Data for the mlh1 rad18 strain (AID 175); conditions: S. cerevisiae mlh1 rad18 strain growth inhibition, active compounds read high
Method in brief: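 Inhibition values reflect reduced growth of mutant yeast versus vehicle-treated controls following compound exposure; the mutations affect DNA damage repair.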

[14] = NCI Yeast Anticancer Drug Screen. Data for the rad18 strain (AID 177); conditions: S. cerevisiae rad18 mutant growth inhibition, active compounds read high
Method in brief: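 Steps: expose repair-mutant yeast to compound; measure growth; express as inhibition relative to vehicle control.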

[15] = at 5.0 µM (retest, dose inferred, filed as 0.5)
[16] = at 50.0 µM (retest, dose inferred, filed as 5.0)

Measured: growth inhibition

C[n+]1c(-c2ccc(NC(=O)c3ccc(C(=O)Nc4ccc(-c5cn6ccccc6[n+]5C)cc4)cc3)cc2)cn2ccccc21
active: [1]; at 33.0 µM 70% | [1]; at 100.0 µM 92% | [2]; at 33.0 µM 77% | [2]; at 100.0 µM 88% | [3]; at 33.0 µM 85% | [3]; at 100.0 µM 92% | [4]; at 33.0 µM 76% | [4]; [16] 98% | [4]; at 50.0 µM 74.8% | [4]; at 100.0 µM 91% | [5]; at 33.0 µM 82% | [5]; [16] 98% | [5]; at 100.0 µM 96% | [6]; at 33.0 µM 84% | [6]; at 100.0 µM 96% | [7]; [16] 97% | [8]; at 100.0 µM 89% | [9]; [16] 96% | [10]; at 33.0 µM 83% | [10]; [16] 97% | [10]; at 100.0 µM 93% | [11]; at 33.0 µM 89% | [11]; at 100.0 µM 94% | [12]; at 33.0 µM 83% | [12]; at 100.0 µM 93% | [13]; [16] 98% | [13]; at 50.0 µM 75.5% | [14]; at 33.0 µM 81% | [14]; at 100.0 µM 92%
inactive: [1]; at 1.2 µM 5% | [1]; at 3.7 µM 3% | [1]; at 11.0 µM 13% | [2]; at 1.2 µM -23% | [2]; at 3.7 µM -6% | [2]; at 11.0 µM 36% | [3]; at 1.2 µM 3% | [3]; at 3.7 µM 2% | [3]; at 11.0 µM 20% | [4]; at 1.2 µM 3% | [4]; at 3.7 µM 4% | [4]; [15] 16% | [4]; at 11.0 µM 17% | [5]; at 1.2 µM 4% | [5]; at 3.7 µM 9% | [5]; [15] 5% | [5]; at 11.0 µM 30% | [5]; at 50.0 µM 56.5% | [6]; at 1.2 µM -2% | [6]; at 3.7 µM -2% | [6]; at 11.0 µM 13% | [7]; [15] 15% | [7]; at 50.0 µM 64.5% | [8]; at 1.2 µM -1% | [8]; at 3.7 µM -4% | [8]; at 11.0 µM 18% | [8]; at 33.0 µM 66% | [9]; [15] 32% | [9]; at 50.0 µM 51.5% | [10]; at 1.2 µM -3% | [10]; at 3.7 µM 9% | [10]; [15] 37% | [10]; at 11.0 µM 30% | [10]; at 50.0 µM 57.6% | [11]; at 1.2 µM 2% | [11]; at 3.7 µM 1% | [11]; at 11.0 µM 23% | [12]; at 1.2 µM -2% | [12]; at 3.7 µM 1% | [12]; at 11.0 µM 29% | [13]; [15] 52% | [14]; at 1.2 µM 4% | [14]; at 3.7 µM 2% | [14]; at 11.0 µM 24%
